The values below come from PubChem BioAssay (NCI).

For the assay, the system named is MDA-MB-468 breast. Description: NCI-60 one-dose screen, 48 h (100 = growth as untreated, 0 = no growth, -100 = all killed). Particulars: 10 µM unless noted.

The panel holds about 83,000 compounds, 20% with a hit somewhere; the sample as a whole holds those more often.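 Values shown are percent growth following 48 h exposure of cells in 96-well plates to a single concentration of compound; below 10 was considered active.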 Active and inactive are the calls of the source.

For `COC(=O)c1nc(-c2ccc(C)cc2)oc1Sc1ccc(C)cc1`, the growth is 121% (inactive).
As for `Cc1ccc(Sc2sc(-c3ccccc3)nc2[P+](c2ccccc2)(c2ccccc2)c2ccccc2)cc1`, the growth is -61.8% (active).
To `COc1cccc2c1C(=O)c1c(O)c3c(c(O)c1C2=O)C[C@@](O)(C(=O)CO)C[C@@H]3OC1C[C@H](N)[C@H](O)[C@H](C)O1` (stereo not given in full) belongs -68.8% (active); to `Cc1ccc(-c2cc(-c3nnc(SCC(=O)c4ccccc4)o3)c3ccccc3n2)cc1`, 115% (inactive); to `COc1ccc(/C=C2\CN(Cc3cn(CCCNc4ccnc5cc(Cl)ccc45)nn3)C/C(=C\c3ccc(OC)cc3)C2=O)cc1`, 57.5% (inactive).
The result for `CCN(CC)CCNC(=O)n1cc(-c2ccncc2)c(-c2cc(Cl)cc(OC)c2)n1` reads 80.5% (inactive).
To `Cc1nn(-c2nc(-c3cc4ccccc4oc3=O)cs2)c(C)c1N=Nc1ccccc1` belongs 103% (inactive); to `O=c1scc(-c2ccc(C(F)(F)F)cc2)s1`, 72.5% (inactive); to `O=C(O)[C@@H]1c2ccccc2-c2ccccc2[C@H]1C(=O)O`, 97.5% (inactive).
With `CC1(C)CC[C@]2(C(=O)N3CCOCC3)CC[C@]3(C)C(=CC[C@@H]4[C@@]5(C)C/C(=C/c6ccccn6)C(=O)C(C)(C)[C@@H]5CC[C@]43C)[C@@H]2C1`, the growth was 40.8% (inactive).
The result for `COc1ccc(CCc2nc3cc(-c4c(C)noc4C)ccc3n2CCN2CCOCC2)cc1` reads 9.69% (active); that for `CCN(CC)S(=O)(=O)c1cccc([N+](=O)[O-])c1`, 91.4% (inactive).
To `Cc1ccc(NC(=O)C(Cl)Cl)cc1` belongs 90.9% (inactive); to `O=C(OC[C@@H]1CO1)c1cccc2c(=O)c3ccccc3[nH]c12`, -52% (active).
To `Cc1nc2sc(C(=O)Nc3ccccc3)c(N)c2cc1C(=O)c1ccccc1` belongs 9.68% (active); to `O=C1c2ccccc2CCc2ccccc21`, 95.2% (inactive); to `CC(=O)c1cc2ccccc2o1`, 109% (inactive).
On to `O=C1CC(c2ccccc2)Cc2nc3ccc(Cl)cc3cc21` (stereo not given), for which the growth was 10.2% (inactive).
The result for `COc1ccc(Br)c2ccccc12` reads 100% (inactive); that for `Cn1cc(-c2nc3c(F)cc4[nH]ncc4c3c3c2CCCC3)c(C(F)F)n1`, 52.9% (inactive).
